Screens as filed in PubChem.
Only some compounds are listed: those with a hit (about 7.9% of all), similar ones and a draw of the others.
HT1080NT lethal – qHTS for induction of synthetic lethality in tumor cells producing 2HG: qHTS for the HT-1080-NT fibrosarcoma cell line; 360,000 tested, 1.6% active; Potency, µM (titrated, usually from 46.1 µM), without a hit: at the highest dose activity, negative = less viability, most hits filed as cytotoxic; HT-1080-NT fibrosarcoma viability, CellTiter-Glo ATP luminescence, 48 h;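 note: NT is the 2HG producing partner of a matched IDH1 knockdown line; 0% = DMSO-treated cells and -100% = media-only wells without cells; nearly all actives have a fitted effect of over 55% in size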
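Read-out is CellTiter-Glo luminescence after 10 minutes at room temperature, following 48 hours' compound treatment of HT-1080-NT cells (750 cells/well, RPMI, 5% FBS, 37 degrees C).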
KB-3-1 cytotox – qHTS assay for MDR1-selective chemotherapeutics: Primary screen using the parental adenocarcinoma cell KB-3-1; KB-3-1 viability, CellTiter-Glo ATP luminescence, 72 h; Potency, µM (titrated, usually from 46.1 µM), hits mostly cytotoxic; 400,000 tested, 1.4% active; note: % is set by controls: 0 for no effect and ±100 for the full control effect; nearly all actives have a fitted effect of over 60% in size
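Cytotoxicity measured as CellTiter-Glo luminescence after 72 h at 37 C. Compound titrations were pinned onto drug-naive KB-3-1 parental adenocarcinoma cells grown in DMEM with 10% FBS, and normalized data fitted to concentration-response curves.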
HT1080 IDH1KD tx – qHTS for induction of synthetic lethality in tumor cells producing 2HG: qHTS for the HT-1080-IDH1KD cell line. Potency, µM (titrated, usually from 46.1 µM), inactives show at the highest dose activity, negative = toxicity, usual class: cytotoxic. HT-1080 IDH1 knockdown viability, ATP luminescence, 48 h. AID 686971, 2013. 360,000 tested, 2% active;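 note: 0% = DMSO wells and -100% = cell-free medium wells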
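% activity derives from luminescence (CellTiter-Glo), normalised to DMSO and no-cell wells. HT-1080-IDH1KD cells, 750/well, had 48 h compound exposure at 37 °C.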
SW480 rerep – A quantitative high throughput screen for small molecules that induce DNA re-replication in SW480 colon adenocarcinoma cells; 340,000 tested, 1.8% active; SW480 DNA re-replication, Hoechst DNA content imaging, 48 h; AID 624297, 2012; Potency, µM (titrated, usually from 46.1 µM), inactives show at the highest dose re-replication activation, actives largely listed as activators; note: % of control where 0% means no effect; nearly all actives have a fitted effect of over 55% in size
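Treated cells incubate 48 hr (37 C, 5% CO2), are stained 40 min with Hoechst, and nuclear fluorescence is enumerated; a rise in nuclei with high DNA signal marks re-replication.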
MCF10A rerep – A quantitative high throughput screen for small molecules that induce DNA re-replication in MCF 10a normal breast cells. Potency, µM (series often up to 46.1 µM), for inactives: top-dose activity, positive = re-replication, hits mostly activators. MCF 10A DNA re-replication, Hoechst nuclear intensity, 48 h. 350,000 tested, 2.9% active; note: % of control where 0% means no effect; nearly all actives have a fitted effect of over 50% in size
KB-V1 cytotox – qHTS assay for MDR1-selective chemotherapeutics: Primary screen using the drug-selected MDR subline cells KB-V1 | AID 1347076, 2019 | 400,000 tested, 3.4% active | KB-V1 MDR cells viability, CellTiter-Glo, 72 h | Potency, µM (titrated, usually from 46.1 µM), actives largely listed as cytotoxic; note: % is set by controls: 0 for no effect and ±100 for the full control effect; nearly all actives have a fitted effect of over 60% in size
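Potencies derive from concentration-effect curves fitted to normalized luminescence (CellTiter-Glo) of KB-V1 cells treated for 72 h at 37 degrees C in phenol-red-free DMEM containing 10% FBS.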
Starred values were filed as active, the others as inactive; i = inactive; ? = inconclusive; / = no result shown; [ ] = dose if it differs, or a comment. Calls come from the whole dose curve; as a rule, active = well fitted curve in the direction sought with a large enough effect; inconclusive = small, poorly fitted or top-dose-only effect, or another doubt; inactive = no such curve, though single readings can be large; an effect the other way counts as inactive or inconclusive. Potency is the fitted concentration of half-maximal effect.

SMILES	HT1080NT lethal	KB-3-1 cytotox	HT1080 IDH1KD tx	SW480 rerep	MCF10A rerep	KB-V1 cytotox
Cc1cc(C)c2[nH]c(=O)c(C(c3nnnn3C(C)(C)C)N(Cc3ccco3)CC3CCCO3)cc2c1 (stereo not given)	12%	i	-3%	-1%	-13%	i
Cc1nn(CC(=O)NNC(=S)NCC2CCCO2)c(C)c1Br (stereo not given)	10%	i	7%	3%	7%	i
CCN(CC)CCCNC(=O)c1cc2c(-c3cccc(OC)c3)nn(C)c2s1	?	i	?	?	?	i
Cc1cccc(NC(=O)C2CCN(S(=O)(=O)c3ccc4c(c3)CCCC(=O)N4)CC2)c1	/	i	/	/	/	i
Cc1cc(C)n(CCc2nc3c4ccccc4nc(SCc4ccc(F)cc4)n3n2)n1	/	i	/	/	/	i
CCc1nnc(NC(=O)c2nc(S(=O)(=O)Cc3ccccc3)ncc2Cl)s1	12µM*	23µM*	7.3µM*	?	0.82µM*	?
COc1cc(Br)cc(/C=N/NC(=O)Cc2ccccc2)c1O	18µM*	i	8.2µM*	?	?	i
COc1ccc2c(C(=O)NCc3ccc4c(c3)OCO4)c(-c3ccc(S(C)(=O)=O)cc3)sc2c1	8%	i	7%	3.7µM*	118%	i
Fc1ccc2[nH]c3c(N4CCc5ccccc5C4)ncnc3c2c1	10µM*	?	2.6µM*	-14%	?	6.5µM*
COc1ccc(Nc2nc(-c3cccs3)nc3ccccc23)cc1	?	?	?	2%	16µM*	18µM*
CCOc1ccccc1CN1[C@@H](c2ccc(OC)cc2)CC(C(=O)OC)(C(=O)OC)[C@H]1c1ccccc1	5%	?	-5%	/	/	?
COc1cc(CNC(=O)c2ccc3c(c2)N(C)C(=O)C2CCCCN32)cc(OC)c1OC (stereo not given)	/	i	/	/	/	i
CN(C)c1ccc(NC(=O)Nc2ccc3c(c2)nnn3C)cc1	25%	i	4%	-3%	-5%	i
COc1ccccc1CCNc1ncnc2nc[nH]c12	/	?	/	/	/	i
Cn1c(=O)oc2cc(S(=O)(=O)NC(Cc3ccccc3)C(=O)Nc3ccc(F)cc3)ccc21 (stereo not given)	/	i	/	/	/	i
COc1ccc(C2CC(c3ccccc3OC(C)=O)=NN2C(=O)/C=C/c2ccccc2)cc1 (stereo not given)	-1%	i	-23%	1%	9%	i
COC(=O)c1c(NC(=O)C2CCCO2)sc2c1CCC2 (stereo not given)	5%	i	6%	-4%[9.22 µM]	-5%	i
Cc1ccc2c(c1)N(C(=O)N1CCC(C(=O)Nc3cccc(F)c3)CC1)CCO2	/	i	/	/	/	i
CC(=O)NC(c1cccc([N+](=O)[O-])c1)c1ccc2cccnc2c1O (stereo not given)	?	3.7µM*	?	?	15µM*	?
CN(C)CCCN(C(=O)CCOc1ccccc1)c1nc2c(F)cccc2s1	15µM*	?	7.3µM*	?	?	i
Cc1ccc(NC(=O)c2oc3ccccc3c2NC(=O)Cc2ccccc2)cc1	/	i	/	/	/	i
Cc1cccc(C)c1NC(=O)C(NS(=O)(=O)c1ccc2c(c1)CCC(=O)N2)c1ccccc1 (stereo not given)	/	i	/	/	/	i
C[C@@H]1CN([C@H](C)CO)S(=O)(=O)c2ccc(Br)cc2O[C@H]1CN(C)C(=O)C1CC1	6%	i	18%	/	/	i
COC(=O)c1cc(OC)c(OC)cc1NC(=O)Cn1nnc(-c2ccccc2Cl)n1	14%[9.24 µM]	i	4%	15µM*	17%	?
COc1ccc(C(NC(=O)C2CCN(CCOc3ccc(Cl)cc3Cl)CC2)c2ccccn2)cc1 (stereo not given)	23µM*	i	21µM*	/	/	i
SMILES	HT1080NT lethal	KB-3-1 cytotox	HT1080 IDH1KD tx	SW480 rerep	MCF10A rerep	KB-V1 cytotox
CN(Cc1ccccc1)C(=O)c1ccc2c(c1)N(Cc1ccc(Cl)cc1)C(=O)c1ccccc1S2=O (stereo not given)	/	16µM*	/	/	/	?
CC1=C(C#N)C(c2cn(-c3ccccc3)nc2-c2cccs2)C(C#N)=C(C)N1	?	?	?	-2%	-9%	i
Cc1nc2ccccc2n1CC(O)COc1ccccc1Cl (stereo not given)	-13%	i	-12%	-8%	7%	i
O=C(N/N=C/c1cccc(O)c1)c1ccc(NC(=O)C2CCCCC2)cc1	-7%	i	-27%	-4%	19%	i
COCCn1c(=N)c(C(=O)NCCc2ccc(OC)cc2)cc2c(=O)n3cccc(C)c3nc21	-14%	i	-1%	?	?	i
C=CCOc1c(Br)cc(C2C3=C(CCCC3=O)N(C)C3=C2C(=O)CCC3)cc1OCC	2%	i	7%	23µM*	-3%	i
O=C(NCc1cccnc1)C1c2ccccc2C(=O)N1C1CCCCCCC1 (stereo not given)	-2%	i	-3%	-4%	-2%	i
Cc1ccc(NC(C(=O)c2ccccc2)c2ccccc2)cc1 (stereo not given)	23µM*	?	?	-9%	?	i
CCCCC(=O)NC(=S)NNC(=O)c1ccc(OC)cc1	?	23µM*	?	-13%	-1%	?
CC(C)NC(=O)C1(C)CCN1C(=O)c1ccccc1F (stereo not given)	?	i	12%	/	/	i
Cc1c(C(=O)Nc2ccc(C(=O)Nc3ccccc3)cc2)cccc1[N+](=O)[O-]	0%	i	-5%	-7%	17%	?
COc1ccc(-c2c3c(nc4sc(C(=O)Nc5cc(C)on5)c(N)c24)CCC3)cc1	20%	i	?	18µM*	1.5µM*	i
CCN(Cc1cccs1)c1ncnc2ccc(-c3ccc4c(c3)OCO4)cc12	/	i	/	/	/	i
CC(=O)NC(Cc1ccc(F)cc1)C(=O)NC1CCN(c2ncccc2[N+](=O)[O-])CC1 (stereo not given)	10%	i	1%	-33%	0.82µM*	i
COc1c(Cl)cc(C(=O)Nc2ccccc2-c2ccccc2)cc1Cl	0%	21µM*	8%	7%	?	15µM*
O=C(Nc1ccc2c(c1)OCO2)c1ccc(N2CCCC2)c([N+](=O)[O-])c1	-18%	i	2%	11%	11%	23µM*
O=C(c1ccoc1)N1CCN(c2cc(-c3ccccc3)nc3cc(-c4ccccc4)nn23)CC1	-25%	16µM*	?	/	/	?
COc1ccc(C(=O)c2ccc(C)cc2)c(OC)c1OC	?	?	18µM*	?	16µM*	?
